GPR151 activ: activates the human receptor GPR151; Q8TDV0; PathHunter beta-arrestin GPR151 cells, luminescence; activation, % at 11.2 µM; hit rate 1% among 650,000; in the data active = activation above about 4.9%;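 note: 0% = median of compound wells and 100% = cells with positive control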
FBW7 activator: activators of human E3 ligase FBW7; Q969H0; AlphaScreen FBW7–phospho-cyclin E peptide binding, activator screen; normalized activity (activation), % at 26.1 µM; hit rate 0.13% among 650,000; in the data active = normalized activity above about 1.9%;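 note: purified mutant Fbw7 with reduced substrate affinity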
MITF primary: inhibitors of human MITF | AlphaScreen MITF homodimerization, bead proximity signal | inhibition, % at 2.6 µM | hit rate 0.91% among 650,000; in the data active = inhibition above about 50%;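 note: 0% = vehicle wells with protein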
TEAD-YAP block: TEAD-YAP interaction inhibition | inhibition, % at 9.12 µM | hit rate 1.4% among 640,000 | HEK-TIYL cells, TEAD-Gal4/YAP UAS-luciferase luminescence; in the data active = inhibition above about 32%;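 note: 0% = median of test compound wells and 100% = reference inhibitor wells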
GPR151 conf act: confirmation of human GPR151 activators; shares compounds with GPR151 activ; GPR151 PathHunter beta-arrestin cells, luminescence, 90 min; % of EA-reagent control over plate median; activation, % at 11.2 µM; 6,700 tested, under 10 active;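 active = mean percent activation across replicates above the confirmation screen cutoff of 4.91%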
GPR119 counter: activates human GPR119 in a GPR151 counter-screen; shares compounds with GPR151 activ; GPR119 PathHunter beta-arrestin cells, luminescence, 90 min; 0 = compound-well median, 100 = enzyme-acceptor control; activation, % at 11.2 µM; hit rate 0.3% among 6,700; AID 1508611;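 active = mean percent activation in the counterscreen above 29.09%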;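 note: counterscreen on off-target GPR119 to flag nonselective hits from the GPR151 activator screen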
Target sequence (Q8TDV5 whole entry, looked up): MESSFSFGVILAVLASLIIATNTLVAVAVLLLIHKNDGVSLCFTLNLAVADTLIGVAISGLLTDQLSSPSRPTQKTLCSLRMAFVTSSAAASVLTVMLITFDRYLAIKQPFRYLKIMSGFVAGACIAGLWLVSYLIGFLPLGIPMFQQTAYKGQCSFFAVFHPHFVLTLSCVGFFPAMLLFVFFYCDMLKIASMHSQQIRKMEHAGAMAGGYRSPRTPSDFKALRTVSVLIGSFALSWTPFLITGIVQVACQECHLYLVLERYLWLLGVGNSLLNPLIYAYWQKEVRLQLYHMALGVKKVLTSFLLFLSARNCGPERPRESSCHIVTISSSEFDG
The depositor's hits bear a star; x = no result shown. An excerpt weighted towards active compounds, which were near 3.5% of everything screened.

SMILES | GPR151 activ | FBW7 activator | MITF primary | TEAD-YAP block | GPR151 conf act | GPR119 counter
Oc1ccc(-c2ncccn2)cc1CN1CCN(c2ccccc2F)CC1 | 0.6 | 0.1 | 7.1 | 1.2 | x | x
COc1ccc(C2CC(c3cccs3)=NN2C(=O)CSc2nnc(CNC(=O)c3cccc(OC)c3)n2-c2ccccc2)cc1 (stereo unspecified) | 5.8* | -0.1 | -9.4 | 1.6 | 1.4 | 0.7
CCOc1ccccc1NC(=O)c1cc(S(=O)(=O)NCCc2ccccc2)ccc1F | 5.0* | 0.1 | 11.3 | -2.6 | -0.5 | -15.2
CCc1nnc2n1N(C(C)=O)C(c1ccc(Cl)c(Cl)c1)=C(C(C)=O)S2 | 7.1* | -0.2 | 11.1 | 16.5 | 1.3 | 2.4
O=C(COc1ccc2ccccc2c1)Nc1cccc(C(=O)Nc2ccccc2C(=O)O)c1 | 1.1 | -0.1 | -3.7 | 8.0 | x | x
CC(C)CCNc1c(-c2ccccc2)c(=O)c1=O | 6.9* | -0.3 | -9.2 | 7.6 | 1.4 | 0.3
COc1cc2nc(=S)n3[nH]c(CCn4c(C)nc5ccccc54)nc3c2cc1OC | 5.5* | 0.2 | 7.1 | -2.5 | -0.3 | -1.9
CCN1C(=O)C(O)(CC(=O)c2ccc(Br)cc2)c2cc([N+](=O)[O-])ccc21 (stereo unspecified) | 0.3 | -0.3 | -4.0 | 3.4 | x | x
COc1ccc(-c2nc3c[n+](CC(N)=O)ccn3c2Nc2ccc3c(c2)OCO3)cc1 | 1.5 | -0.5 | 9.2 | -1.4 | x | x
CC(C)n1c(Nc2ccnn2C)nc2c(Nc3ccc(N4CCOCC4)cc3)ncnc21 | 5.5* | 0.1 | 13.2 | -4.8 | 0.4 | -2.8
COc1cc(C(=O)Nc2ccc(O)cc2)cc(OC)c1OC | 3.4 | -0.1 | -5.5 | 10.3 | x | x
Cc1ccc(S(=O)(=O)N2C(=O)CCC2C(=O)O/N=C(\N)c2ccccc2)cc1 (stereo unspecified) | 8.4* | -0.1 | 5.4 | -10.3 | -0.3 | -4.2
CCCNc1nc(Nc2nccc3ccccc23)ncc1C | 5.1* | 0.2 | 0.2 | 39.2* | 0.3 | -1.3
CC(C)C(=O)Nc1nnc(S(=O)(=O)N(C)c2ccc(Cl)cc2)s1 | 5.8* | 0.3 | 2.0 | 11.9 | -0.5 | -4.1
CCN(CC)c1c(-c2ccccc2)c2cc(Br)ccc2[nH]c1=O | 5.9* | 0.1 | 9.2 | 16.9 | -0.1 | 6.7
O=C(Nc1ccccc1)OCC1CCCO1 (stereo unspecified) | 10.6* | 0.1 | 3.4 | -35.1 | 0.0 | -4.7
O=C(NC1=Nc2cccc3cccc1c23)c1ccc([N+](=O)[O-])cc1 | 5.5* | -0.1 | 7.2 | 2.3 | -0.3 | -12.2
COc1ccc(-c2cnc(SCCNC(=O)CCCc3ccccc3)[nH]2)cc1 | -0.8 | 0.4 | -9.7 | -12.9 | x | x
c1ccc(OCCNc2nc(Nc3nccc4ccccc34)nc3c2ncn3C2CCCCC2)cc1 | -0.8 | 0.2 | 5.6 | 1.2 | x | x
Cc1ccc(C(=O)NNC2=NCCC2)cc1 | 5.6* | 0.5 | -0.6 | -6.4 | 0.4 | 6.0
CC(NC(=O)CCl)c1ccc(F)cc1F (stereo unspecified) | 5.2* | -0.1 | 2.8 | 17.4 | 0.6 | -1.2
CC(C)(C)c1[nH]nc2c1C(c1ccsc1)C(C#N)=C(N)O2 (stereo unspecified) | 6.6* | -0.1 | 6.7 | 1.8 | 0.6 | 2.4
COc1ccc(N2C(=S)NC(C)(C)C=C2C)cc1 | -0.9 | 0.6 | 27.8 | -6.0 | x | x
CCN(CC(=O)Nc1ccccc1C(F)(F)F)CC(=O)Nc1cccc2ccccc12 | 1.9 | -0.1 | -0.9 | 27.8 | x | x
CCN(c1ccccc1)S(=O)(=O)c1ccc(-n2cccn2)cc1 | 9.0* | 0.1 | -0.7 | 1.8 | 0.2 | 0.7
SMILES | GPR151 activ | FBW7 activator | MITF primary | TEAD-YAP block | GPR151 conf act | GPR119 counter
O=C(Nc1ccc2c(c1)OCO2)c1cc(-c2ccccc2F)no1 | 5.2* | 0.0 | 12.0 | -26.4 | 0.4 | 5.3
CCOC(=O)C(CC1=CNC2C=CC=CC12)NC(=O)CN1C(=O)c2ccccc2C1=O (stereo unspecified) | 7.7* | -0.1 | -6.0 | -6.3 | -0.1 | 10.6
Cc1ccc(C(=O)COC(=O)CN2C(=O)C3C4CCC(C4)C3C2=O)cc1[N+](=O)[O-] (stereo unspecified) | -0.6 | -0.1 | -14.4 | -6.7 | x | x
Cc1ccc(C(C)CCN2CCC3(CCC(CNC(=O)C(C)C)O3)CC2)o1 (stereo unspecified) | 7.8* | -0.1 | -4.4 | -11.8 | 0.2 | 0.2
COc1cccc(Nc2cc(N3CCCCC3)c3noc4c3c2C(=O)c2ccccc2-4)c1 | -1.5 | -1.4 | 41.2 | 0.1 | x | x
Cc1ccccc1NC(=O)C1(NC(=O)Cn2nnnc2N)CCCCC1 | 2.1 | -0.1 | 9.9 | 4.1 | x | x
COc1ccc(Cl)cc1NC(=O)Cn1nc2n(C)c3ccccc3n2c(=O)c1=O | -0.4 | 0.5 | -1.1 | 3.6 | x | x
COc1ccc(C(C)n2c(C)c3c(C)nnc(C)c3c2C)cc1 (stereo unspecified) | 11.3* | 0.8 | -9.5 | -13.0 | 0.2 | -0.9
O=C(CCCCCn1c(=S)[nH]c2ccccc2c1=O)NCc1cccs1 | -1.1 | 0.2 | 12.3 | -1.1 | x | x
COc1ccc(NS(=O)(=O)c2ccc(S(=O)(=O)N3CCOCC3)cc2)cc1 | -0.2 | -0.2 | 2.0 | -1.0 | x | x
O=C(N1CCCCC1)C12CC3CC(C1)CC(c1ccc([N+](=O)[O-])cc1)(C3)C2 | 6.8* | 0.1 | -0.3 | -1.0 | -0.4 | -9.1
Clc1ccc(OCCCCN2CCNCC2)cc1 | 2.0 | 0.0 | -1.6 | -15.2 | x | x
NC(=O)c1c(NC(=O)COC(=O)C23CC4CC(CC(C4)C2)C3)sc2c1CCCC2 | -0.4 | 0.2 | 12.7 | -0.7 | x | x
CN(CCc1ccccn1)Cc1ccc2c(c1)CN(Cc1cccs1)CCO2 | -0.2 | 0.4 | 20.0 | 6.2 | x | x
COC(=O)COc1ccc2c(C)c(C)c(=O)oc2c1C | -1.5 | 0.8 | 7.8 | 2.6 | x | x
COc1ccc(OC)c(CN2CCN(c3ccccc3OC)CC2)c1 | -1.2 | 0.8 | 22.8 | 3.0 | x | x
CC(=O)Nc1ccc(Nc2nc(Nc3cccc(N(C)C)c3)ncc2C)cc1 | 5.5* | -0.2 | 7.3 | 8.0 | -0.5 | -11.8
O=c1nc(SCc2ccccn2)c2c(n1CCO)CCC2 | -1.6 | -0.5 | 16.4 | -2.9 | x | x
CC(=O)c1ccc(NC(=O)c2ccc(S(=O)(=O)N3CCCC3)cc2)cc1 | 5.0* | 0.3 | 11.3 | 1.3 | -0.5 | -13.0
CCOc1ccc(C(=O)NC(=S)Nc2cccnc2)cc1Cl | 7.1* | 0.2 | -11.8 | -1.4 | 0.9 | 15.5

Screening results (PubChem BioAssay)
